High-throughput results (PubChem)
HepG2 tox: HepG2 cytotoxicity, counter-screen for TGF-b inhibitors. HepG2 CAGA-GFP viability, ATP luminescence, 18 h. Potency, µM (series often up to 46.1 µM), without a hit: top-dose activity change, negative = cytotoxicity, actives largely listed as cytotoxic. 410,000 compounds, 0.76% hits; further: potency means the concentration at half of the fitted maximal effect
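HepG2 CAGA-GFP cells (1000/well, DMEM with 1% FBS) received compound, then TGF-beta at 500 pg/mL final, and were incubated 18 hours at 37 degrees C. Viability was read by CellTiter-Glo luminescence. Media-only wells were set as complete cell-killing and DMSO as no toxicity.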
D3 ag: agonists of human D3 dopamine receptor | D3R DiscoveRx beta-arrestin cells, luminescence, 90 min | max activation, % | 410,000 compounds, 0.58% hits | AID 652048; in the data active means max activation above about 30%; further: 0% is about no effect
Target sequence (P35462 whole entry, looked up): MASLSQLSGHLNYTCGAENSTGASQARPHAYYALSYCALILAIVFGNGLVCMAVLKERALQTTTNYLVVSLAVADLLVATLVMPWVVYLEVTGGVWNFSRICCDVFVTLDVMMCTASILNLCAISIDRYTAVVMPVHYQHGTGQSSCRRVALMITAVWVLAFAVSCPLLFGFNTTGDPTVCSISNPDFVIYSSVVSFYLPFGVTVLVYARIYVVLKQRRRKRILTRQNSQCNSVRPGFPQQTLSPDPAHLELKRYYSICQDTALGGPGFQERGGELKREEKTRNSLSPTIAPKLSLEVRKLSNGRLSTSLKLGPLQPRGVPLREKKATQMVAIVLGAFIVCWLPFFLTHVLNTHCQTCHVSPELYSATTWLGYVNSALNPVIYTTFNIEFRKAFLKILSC
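Cells at 1500/well, incubated overnight, then treated with pinned compounds (dopamine as control) for 90 min at 37 degrees C. DiscoveRx reagent added for 30 - 60 minutes at room temperature; luminescence read.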
ATXN viability: reduces viability in counter-screen for ATXN expression inhibitors. S2 cells (HEK-293 line with an ATXN2-luciferase reporter) viability, CellTiter-Fluor protease fluorescence, 24 h. Potency, µM (doses to about 56.7 µM), usual class: cytotoxic. 400,000 compounds, 0.49% hits; further: potency means the concentration at half of the fitted maximal effect; nearly all actives have a fitted effect of over 40% in size
ATXN2 expr inh: inhibitors of ATXN2 expression; HEK-293 ATXN2-luciferase reporter, luminescence, 24 h; Potency, µM (series often up to 57 µM), for inactives: top-dose activity change, negative = inhibition, hits mostly inhibitors; 360,000 compounds, 0.72% hits; AID 1745845; further: potency means the concentration at half of the fitted maximal effect; on the % scale 0 is the no-effect control and ±100 the full control effect; nearly all actives have a fitted effect of over 55% in size
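ATXN2-luciferase reporter cells (luciferase flanked by upstream and downstream ATXN2 gene portions) were treated 24 h at 37 °C with compounds at up to 57 uM. SteadyGlo luminescence gave expression; GF-AFC fluorescence gave viability.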
TGFb SMAD3 inh: inhibitors of TGF-b signaling | HepG2 CAGA-GFP TGF-b/SMAD3 reporter, GFP fluorescence, 18 h; TGF-beta stimulated, 500 pg/mL final | Potency, µM (top dose mostly 46.1 µM), for the others: top-dose activity, negative = inhibition, hits mostly inhibitors | 410,000 compounds, 1.2% hits | AID 588855; further: potency means the concentration at half of the fitted maximal effect; on the % scale 0 is the no-effect control and ±100 the full control effect; nearly all actives have a fitted effect of over 65% in size
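GFP signal (ex488/em500-530) from TGF-beta-stimulated HEPG2 CAGA-GFP cells, 500 pg/mL final, 18 h at 37 degrees C in DMEM plus 1% FBS, normalized to unstimulated and DMSO-stimulated controls.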
D3 antag: D3 dopamine receptor (human) antagonism. max response, negative = inhibition, %. 360,000 compounds, 2.5% hits. D3R cells, DiscoveRx beta-arrestin luminescence, antagonist mode; active compounds read low. AID 652054. P35462; in the data active means max response below about -50%; inconclusive means no clear call, values can overlap the other calls; further: on the % scale 0 is the no-effect control and ±100 the full control effect
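Cells plated overnight at 1500 cells/well, then exposed to library compounds with dopamine controls for 90 minutes at 37 degrees C. DiscoveRx reagent added for 30–60 minutes at room temperature; luminescence read, quantitative HTS format.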
* marks the source's active call; other numbers are inactive results; [ ] = dose if it differs, or a comment. Only some compounds are listed: those with a hit (about 4.7% of all), similar ones and a draw of the others. Unless noted, the call rests on the fitted dose curve; in most records, active means well fitted curve in the direction sought with a large enough effect; inconclusive means small, poorly fitted or top-dose-only effect, or another doubt; inactive means no such curve, though single readings can be large; an effect the other way counts as inactive or inconclusive.

Results for Cc1cc(C(=O)N2CCN(c3ccccc3)CC2)c2c(C)nn(-c3cccc(F)c3)c2n1 ?
HepG2 tox: 1%; D3 ag: 20; ATXN viability: inactive; ATXN2 expr inh: 11%; TGFb SMAD3 inh: 14%

What do the screens show for `CCCCN(CC)CCCNC(=O)CS(=O)(=O)Cc1nc(-c2ccc(C)cc2)oc1C`?
HepG2 tox: -46%; D3 ag: -12; TGFb SMAD3 inh: inconclusive

Results for FC(F)(F)c1ccc(Nc2nc3ccc(Oc4ccnc(-c5ncc(C(F)(F)F)[nH]5)c4)cc3[nH]2)cc1 ?
ATXN2 expr inh: -12%

Results for O=C1C=C(c2ccc(Cl)c(C(F)(F)F)c2)C[C@@H](c2ccc(F)cc2)C1 ?
HepG2 tox: -32%; D3 ag: -2; ATXN viability: inconclusive; ATXN2 expr inh: -22%; TGFb SMAD3 inh: inconclusive; D3 antag: 0

Results for Cn1nnnc1Sc1ncnc2scc(-c3cccc(F)c3)c12 ?
HepG2 tox: -110%; ATXN viability: inconclusive; ATXN2 expr inh: inconclusive; TGFb SMAD3 inh: 10µM*

What do the screens show for `CN1CCCN(C(=O)[C@@H]2C[C@@H](Sc3nc4ccccc4[nH]3)CN2Cc2ccc(-c3ccccc3)cc2)CC1`?
ATXN viability: inactive

What do the screens show for `O=C(O)CSCC(=O)Nc1ccc(C2CCCCC2)cc1`?
HepG2 tox: -84%; D3 ag: -6; ATXN viability: inactive; ATXN2 expr inh: 2.2µM*; TGFb SMAD3 inh: -4%; D3 antag: -4

How did COc1ccc2c(c1)CC(C(=O)Nc1ccc(OC)cc1OC)CO2 (centres undefined) do in these assays?
HepG2 tox: -13%; D3 ag: -9; ATXN viability: inactive; ATXN2 expr inh: -7%; TGFb SMAD3 inh: 0%

How did O=C1C2CCCCN2C(=O)N1CCCN1CCN(c2cccc(C(F)(F)F)c2)CC1 (centres undefined) do in these assays?
HepG2 tox: -4%; D3 ag: -14; ATXN viability: inactive; ATXN2 expr inh: -16%[11.3 µM]; TGFb SMAD3 inh: -2%; D3 antag: -67*

How did Cn1c2ccccc2c2c3c(c4c5ccccc5n(CCC#N)c4c21)CNC3=O do in these assays?
ATXN2 expr inh: 6.9µM*

What do the screens show for `CCN1C(=NCCOC)N[C@@H](c2cccc(C(F)(F)F)c2)C(C(=O)OC)=C1C`?
HepG2 tox: -16%; D3 ag: 0; ATXN viability: inactive; ATXN2 expr inh: -18%; TGFb SMAD3 inh: 10%; D3 antag: inconclusive

Results for COc1ccc(/C=C/C(=O)c2ccc(O)cc2)cc1COc1ccc(F)cc1 ?
HepG2 tox: 16µM*; D3 ag: -20; ATXN viability: inactive; ATXN2 expr inh: inconclusive; TGFb SMAD3 inh: inconclusive; D3 antag: inconclusive

How did CCC(C)n1c(=N)c(C(=O)NC2CCCCC2)cc2c(=O)n3cc(C)ccc3nc21 (centres undefined) do in these assays?
HepG2 tox: -18%; D3 ag: -13; ATXN2 expr inh: -12%; TGFb SMAD3 inh: 9%

Results for COCCNC(=O)c1c(CS(=O)(=O)c2ccccc2)noc1C(=O)NCc1ccccc1 ?
HepG2 tox: -1%; D3 ag: 36*; ATXN viability: inactive; ATXN2 expr inh: -3%; TGFb SMAD3 inh: -2%; D3 antag: 13

How did COCC1CCCN(Cc2ccc3c(c2)CN(C(=O)c2ccc(OC)nc2OC)CCO3)C1 (centres undefined) do in these assays?
ATXN viability: inactive

What do the screens show for `CC(C(=O)NCC1CCCCC1)N1CCc2ccccc2C1` (centres undefined)?
HepG2 tox: -12%; D3 ag: -11; ATXN viability: inactive; ATXN2 expr inh: -16%; TGFb SMAD3 inh: -6%; D3 antag: -77*
